In the library only some 3.7% were active in any assay of this set; here they are far more common.
BoNT A protease: blocks Botulinum neurotoxin A light chain protease. multiplex microsphere protease substrate cleavage, flow cytometry. inhibition, % at 10 µM. 360,000 tested, 0.17% active; in the data active = inhibition above about 30%; inconclusive = no clear call, values can overlap the other calls; note: plate controls were buffer without enzyme for full effect and enzyme alone for no effect
Anthrax LF inh2: anthrax lethal factor protease inhibition; P15917; multiplex microsphere protease cleavage assay, LF; inhibition, % at 10 µM; 360,000 tested, 0.12% active; AID 588501; in the data active = inhibition above about 30%; inconclusive = no clear call, values can overlap the other calls; note: plate controls were buffer without enzyme for full effect and enzyme alone for no effect
Target sequence (P15917 whole entry, looked up): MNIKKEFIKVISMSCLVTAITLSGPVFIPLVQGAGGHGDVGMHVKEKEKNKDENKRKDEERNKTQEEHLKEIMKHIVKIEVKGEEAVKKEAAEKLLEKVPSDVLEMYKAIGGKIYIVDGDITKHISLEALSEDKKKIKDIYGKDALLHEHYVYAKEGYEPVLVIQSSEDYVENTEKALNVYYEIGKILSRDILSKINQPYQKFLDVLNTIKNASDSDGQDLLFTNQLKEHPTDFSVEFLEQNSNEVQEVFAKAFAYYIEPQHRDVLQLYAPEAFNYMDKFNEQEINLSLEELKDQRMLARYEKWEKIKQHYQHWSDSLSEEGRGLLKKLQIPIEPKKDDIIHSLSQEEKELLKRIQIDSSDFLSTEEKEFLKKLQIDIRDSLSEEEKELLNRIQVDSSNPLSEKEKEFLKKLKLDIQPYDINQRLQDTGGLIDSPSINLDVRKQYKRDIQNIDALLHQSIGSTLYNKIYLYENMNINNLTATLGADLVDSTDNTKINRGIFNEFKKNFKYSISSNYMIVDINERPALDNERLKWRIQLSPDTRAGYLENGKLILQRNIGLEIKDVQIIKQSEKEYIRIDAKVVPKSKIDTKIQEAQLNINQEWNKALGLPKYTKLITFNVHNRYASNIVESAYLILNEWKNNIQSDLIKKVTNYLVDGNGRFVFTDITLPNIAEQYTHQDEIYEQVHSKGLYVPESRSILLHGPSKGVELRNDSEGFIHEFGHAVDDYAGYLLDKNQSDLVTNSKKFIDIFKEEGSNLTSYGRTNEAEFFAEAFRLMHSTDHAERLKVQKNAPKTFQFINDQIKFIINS
BoNT F protease: BoNT F light chain protease inhibition; Multiplex microsphere protease cleavage assay, flow cytometry; inhibition, % at 10 µM; 360,000 tested, 0.22% active; AID 588497; in the data active = inhibition above about 35%, passing the limit was not always enough; inconclusive = no clear call, values can overlap the other calls; note: plate controls were buffer without enzyme for full effect and enzyme alone for no effect
MazF activator: increases E. coli MazEF RNase cleavage of RNA. P0AE70. FAM/BHQ RNA-DNA oligo cleavage fluorescence, 5 h. activation, % at 20 µM. 350,000 tested, 0.32% active; in the data active = activation above about 50%
Bead autofluor: compound fluorescence in toxin protease inhibitor counterscreen; 360,000 tested, 3.1% active; AID 624483; compound autofluorescence counterscreen, microsphere flow cytometry; hits give high values; fluorescence intensity (no concentration beside the values); in the data active = fluorescence intensity above about 16000; inconclusive = no clear call, values can overlap the other calls
BoNTA LC inh 1: blocks botulinum neurotoxin A light chain protease. shares compounds with BoNT F protease. multiplex microsphere protease assay, flow cytometry. inhibition, % at 10 µM. 720 tested, 3% active; in the data active = inhibition above about 32%
BoNT-F LC CP1: inhibitors of Botulinum neurotoxin F light chain protease; inhibition, % at 10 µM; AID 602140; 720 tested, under 10 active; shares compounds with BoNT F protease; multiplex microsphere protease cleavage assay, flow cytometry
LF protease CP1: blocks anthrax lethal factor protease | shares compounds with BoNT F protease | 720 tested, under 10 active | multiplex microsphere protease cleavage assay, LF | inhibition, % at 10 µM
Numbers without * were called inactive; ? = inconclusive; nt = no result shown. Unless noted, the rule behind the calls is not given here.

SMILES	BoNT A protease	Anthrax LF inh2	BoNT F protease	MazF activator	Bead autofluor	BoNTA LC inh 1	BoNT-F LC CP1	LF protease CP1
Cc1ccc(NC(=O)CN(C)C(=O)c2ccccc2OCc2c(C)noc2C)cc1	89*	?	?	-1	?	0	0	-2
O=C(NC1CCCCCC1)C1CCCN(c2ncccn2)C1 (stereo not drawn)	79*	8	15	4	4520	2	-7	-5
COc1ccc(-n2cc(CNCCCn3ccnc3)c(-c3cccc(F)c3)n2)cc1	4	-2	37*	-8	2583	-1	-15	-4
O=S1(=O)CC(N2CCC(c3ccccc3)CC2)CN1Cc1ccccc1 (stereo not drawn)	-1	0	-7	nt	6306	nt	nt	nt
CCn1c2ccccc2c2nc3cc(OC)c(OC)cc3nc21	50*	23	32	1	5340	23	4	9
COc1ccc(-c2c(C)nn3c(N)c(-c4ccccc4)cnc23)cc1OC	-6	-2	40*	1	4470	0	-4	-3
NS(=O)(=O)c1ccc(CCNC2CC(=O)N(CCc3ccccc3)C2=O)cc1 (stereo not drawn)	6	52*	158*	6	7354	1	1	4
CC(=NCCCN1CCOCC1)c1c(O)n(Cc2ccccc2)c(=O)[nH]c1=O	0	4	-4	4	4272	nt	nt	nt
CCc1ccc(OC(=O)Nc2ccccc2)cc1	0	5	9	9	3198	nt	nt	nt
CCOC(=O)Oc1ccc2c(=O)c(Oc3cccc(C)c3)coc2c1	0	-3	-3	-1	7981	nt	nt	nt
O=C(Nc1ccc(Cl)cc1)Nc1ccc(N2CCOCC2)cc1	-1	3	-17	-2	4028	nt	nt	nt
CN(C)CCN(CC1CCCN(Cc2ccccc2F)C1)C(=O)c1ccc(Cl)cc1 (stereo not drawn)	2	9	44*	11	3527	0	-4	0
Cc1ccc(CNC(=O)c2c(C)cc(=O)oc2C)cc1	-1	-3	3	4	10776	nt	nt	nt
Cc1nn(C)c(C)c1NC(=O)c1cc2nc(-c3ccco3)cc(C(F)(F)F)n2n1	0	-4	-1	7	3882	0	0	4
Cc1occc1-c1nnc(SCC(=O)c2c[nH]c3ccccc23)n1C	54*	45*	27	7	4371	-1	-8	3
O=C(O)c1ccc(-n2nnnc2SCc2ccccc2)cc1	0	4	-1	-11	9113	nt	nt	nt
CC(C)n1cc(/C=C2/NC(=O)N(c3cccc(Cl)c3)C2=O)c2ccccc21	-1	-2	-7	-8	9444	nt	nt	nt
O=C(NCC1CC1)c1csc([C@@H]2O[C@H](CO)[C@H](O)[C@H](O)[C@H]2O)n1	0	-1	-6	nt	3932	nt	nt	nt
COc1ccc(O)c(-c2cc(-c3ccccc3Cl)[nH]n2)c1	-3	6	-12	13	3698	nt	nt	nt
Clc1ccc(-c2nc(N3CCCCC3)nc3ccccc23)cc1	32*	16	59*	-18	10695	11	-1	2
Cc1cc(NC(=O)CCC(=O)N(Cc2ccco2)C(C(=O)NC2CCCC2)c2ccccc2F)no1 (stereo not drawn)	-1	-2	0	11	5441	nt	nt	nt
CCC(=O)N1N=C(c2ccccc2)CC1c1ccc([N+](=O)[O-])cc1 (stereo not drawn)	0	2	1	-6	8442	nt	nt	nt
O=C1CN(Cc2ccccc2)CC(=O)N1	-2	-1	46*	-6	3950	-1	-2	0
CC(C)CCN(C(=O)c1csnn1)C(C(=O)NC1CCCC1)c1ccc(F)cc1 (stereo not drawn)	3	6	91*	0	3226	-1	-2	-7
COc1ccc(C(=O)CSc2nnc(CN3CCCC3)n2-c2ccc(F)cc2)c(OC)c1	4	-2	39*	-1	2755	-1	-5	0
SMILES	BoNT A protease	Anthrax LF inh2	BoNT F protease	MazF activator	Bead autofluor	BoNTA LC inh 1	BoNT-F LC CP1	LF protease CP1
Fc1ccc(-[n+]2nc(Nc3ccccc3)sc2-c2c3ccccc3cc3ccccc23)cc1	15	18	-17	15	3757	nt	nt	nt
Cc1ccccc1OCC(=O)Nc1nnc(C2CCCCC2)s1	-1	-2	47*	-7	2965	-1	-3	-2
c1ccc(Cn2c(CN3CCCC3)nc3ccccc32)cc1	3	-2	34	1	6747	-1	0	2
CCCn1c(=O)c2c(nc3n2CCCN3Cc2ccccc2)n(C)c1=O	0	-10	41*	8	2935	-1	-4	-8
CCc1ccc(-c2cc(C(F)(F)F)n3nc(C(=O)Nc4cnn(Cc5ccc(C)cc5)c4)cc3n2)s1	7	0	3	-12	11288	3	5	3
CCSc1ncnc2c1sc1nc3c(cc12)COC(C)(C)C3	3	2	36*	1	2577	-1	-8	-4
COc1cc2c(cc1OC)C(C)N(S(=O)(=O)c1cccs1)CC2 (stereo not drawn)	6	32*	-7	-6	3519	1	-2	-1
Cc1cccc(CN(CC(=O)N/N=C/c2ccco2)S(=O)(=O)c2ccc(Cl)cc2)c1	0	3	3	-6	6024	nt	nt	nt
COCCNc1nnc(SCC(=O)c2c[nH]c3ccccc23)s1	52*	17	-19	11	5036	10	-14	13
ON=C1C2CC=C(c3ccccc3)C1CCC2 (stereo not drawn)	0	4	0	-2	3156	nt	nt	nt
Cc1cc(C)n(-c2nnc(NC34CC5CC(CC(C5)C3)C4)nn2)n1	52*	20	11	5	2849	16	-6	21
Cc1ccc(-c2[nH]nc3c2C(c2ccsc2)C(C#N)=C(N)O3)cc1 (stereo not drawn)	-1	-13	-9	-9	9623	nt	nt	nt
Cc1cc(C)n(-c2nc3ccccc3nc2NCCc2ccccc2)n1	10	7	6	-16	5044	nt	nt	nt
Nc1c2c(nc3ccccc13)CSCC2	-1	-1	-12	8	6652	nt	nt	nt
CC(=O)NNC(=O)c1ccncc1	0	-3	-3	-6	5903	nt	nt	nt
CCCn1c(SCC(=O)c2c[nH]c3ccccc23)nnc1-c1ccncc1	53*	15	-24	20	4586	17	-9	17
Cc1c(N)cccc1[N+](=O)[O-]	0	5	-8	5	5748	nt	nt	nt
O=C(CN1CCOCC1)NCCc1ccccc1	-1	31*	7	2	3531	0	0	-1
CCOc1c(Br)cc(CNc2ncn[nH]2)cc1OC	0	2	-3	4	4859	nt	nt	nt
CN(C)c1nc(Nc2ccc(F)cc2)nc(Oc2ccc(F)cc2)n1	57*	-90	-254	11	1636	-1	-4	-1
CCn1c2ccccc2c2cc(NC(=O)c3ccc(Br)o3)ccc21	77*	43*	10	9	4789	5	-10	-2
C[C@H]1COc2cc(N3CCC[C@@H]3CO)ccc2S(=O)(=O)N1	0	-3	-6	nt	5872	nt	nt	nt
